According to PubChem BioAssay (NCI):
Compounds without any hit were thinned out: in the full panel of roughly 83,000, 20% have a hit.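 Cell lines were cultured in 96-well plates, exposed to a single compound concentration, and assessed for percent growth 48 hours later.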 Active and inactive are the calls of the source. Rule for the calls: active = growth percent below 10; inactive = the rest.

Columns and labels:
Assay in all cases: NCI-60 one-dose screen, 48 h (100 = growth as untreated, 0 = no growth, -100 = all killed)
Conditions in all cases: 10 µM
[1] = test system: DU-145 prostate
[2] = test system: K-562 leukemia
[3] = test system: MALME-3M melanoma
[4] = test system: MDA-MB-231 breast
[5] = test system: RXF 393 renal
[6] = test system: SF-268 CNS
[7] = test system: SF-295 CNS
[8] = test system: SF-539 CNS
[9] = test system: UACC-257 melanoma
[10] = test system: M14 melanoma

Measured: growth

CC1(C)Nc2cccc3c(N=Nc4ccc(N=Nc5ccccc5)c5ccccc45)ccc(c23)N1
inactive: [1] 120% | [2] 123% | [3] 132% | [4] 66.9% | [5] 124% | [6] 106% | [7] 100% | [8] 94.5% | [9] 95.9% | [10] 91.6%

Brc1cnc2ccccc2c1
inactive: [1] 102% | [2] 107% | [3] 94.6% | [4] 113% | [5] 121% | [6] 97.2% | [7] 101% | [8] 103% | [9] 103% | [10] 97.7%

CCNCCCCNCCCCNCCCCNCCCCNCC
active: [3] -12.6%
inactive: [1] 82.1% | [2] 61% | [4] 109% | [5] 81.7% | [6] 138% | [7] 62.3% | [8] 122% | [9] 30.7% | [10] 66.9%

CCN1C(=O)/C(=C/C=C/N(C)c2ccccc2)SC1=S
inactive: [1] 88.8% | [2] 79.1% | [3] 86.4% | [4] 94.2% | [5] 90.3% | [6] 65.7% | [7] 54.8% | [8] 92.3% | [9] 97.7% | [10] 101%

COCCOC(=O)c1ccc(C(C)C)cc1
inactive: [1] 103% | [2] 106% | [3] 92.7% | [4] 102% | [5] 124% | [6] 99.1% | [7] 104% | [8] 99% | [9] 81% | [10] 93.2%

CC1CC(O)C2C3(C)CCCC2(COC3=O)C12CCC1(CCOC1=O)O2 (stereo not given)
inactive: [1] 105% | [2] 127% | [3] 116% | [4] 126% | [5] 114% | [6] 107% | [7] 131% | [8] 101% | [9] 114% | [10] 96.8%

FC(F)(F)c1ccc2c(c1)N(CCCN1CCN(C3CC3)CC1)c1ccccc1S2
active: [1] 2.25% | [6] -4.95% | [7] 3.21%
inactive: [2] 24.5% | [3] 96.7% | [4] 83% | [5] 80.7% | [8] 94.2% | [9] 74.4% | [10] 34.3%

CCN(CC)c1ccc2nc3ccc(=[N+](CC)CC)cc-3oc2c1
inactive: [1] 37.6% | [2] 21% | [5] 53.1% | [6] 13.9% | [8] 21.2%
active: [3] -48.6% | [4] -12.1% | [7] 1.09% | [9] -55.8% | [10] -34.1%

COc1ccc(C)cc1OC
inactive: [1] 99.6% | [2] 92.9% | [3] 97% | [4] 107% | [5] 117% | [6] 98.4% | [7] 95.7% | [8] 109% | [9] 93.9% | [10] 115%

COc1ccc(NC(=O)CCl)cc1
inactive: [1] 94.6% | [2] 93.4% | [3] 88.6% | [4] 81.6% | [5] 69.7% | [6] 73.3% | [7] 101% | [8] 83.5% | [9] 60.4% | [10] 75.1%

O=c1cc(-c2ccccc2)nc2cc(-c3ccco3)[nH]n12
inactive: [1] 115% | [2] 42.8% | [3] 84.2% | [4] 98.8% | [5] 100% | [6] 93.8% | [7] 110% | [8] 81.8% | [9] 43.8% | [10] 77.8%

COC(=O)c1ccc(NC(=O)CCl)cc1
inactive: [1] 103% | [2] 70.9% | [3] 79.9% | [4] 64.9% | [5] 95.7% | [6] 89.5% | [7] 69.3% | [8] 96.7% | [9] 60.4% | [10] 90.4%

CCOC(=O)C1=C(C)NC(=O)NC1c1cccs1 (stereo not given)
inactive: [1] 122% | [2] 103% | [3] 110% | [4] 110% | [5] 99.7% | [6] 108% | [7] 112% | [8] 103% | [9] 102% | [10] 111%

CCCOC(=O)C(O)c1ccccc1 (stereo not given)
inactive: [1] 113% | [2] 129% | [3] 96.8% | [4] 90% | [5] 111% | [6] 99.7% | [7] 109% | [8] 101% | [9] 108% | [10] 93.8%

O=C(CCl)N1CCN(C/C=C/c2ccccc2)CC1
inactive: [1] 110% | [2] 88.1% | [3] 83% | [4] 100% | [5] 86.4% | [6] 87.7% | [7] 105% | [8] 104% | [9] 85.8% | [10] 90.1%

CCOC(=O)CSc1c([N+](=O)[O-])ncn1C
inactive: [1] 105% | [2] 109% | [3] 80.4% | [4] 96.5% | [5] 103% | [6] 103% | [7] 102% | [8] 94.3% | [9] 94.6% | [10] 94.1%

COc1ccc(C(C)C=O)cc1 (stereo not given)
inactive: [1] 109% | [2] 104% | [3] 133% | [4] 110% | [5] 139% | [6] 114% | [7] 115% | [8] 99% | [9] 117% | [10] 109%

N/N=C(/Cc1ccccc1)NNC(N)=S
inactive: [1] 106% | [2] 103% | [3] 95.4% | [4] 111% | [5] 112% | [6] 97.4% | [7] 105% | [8] 98.5% | [9] 92.3% | [10] 93.5%

O=[N+]([O-])c1ccc(-c2ncc(-c3ccc(Br)cc3)o2)cc1
inactive: [1] 112% | [2] 97.3% | [3] 125% | [4] 119% | [5] 106% | [6] 107% | [7] 98.3% | [8] 101% | [9] 74.1% | [10] 109%

OCc1ccc(-c2ccc(-c3ccc(CO)s3)o2)s1
inactive: [3] 78.1% | [4] 98.8% | [5] 57% | [6] 73.4% | [7] 13.6% | [8] 43.8% | [9] 32.5% | [10] 87.6%
active: [1] 6.59% | [2] -3.52%

O=c1[nH]n(-c2ccccc2)c(=O)cc1Cl
inactive: [1] 116% | [2] 103% | [3] 99.9% | [4] 97.2% | [5] 113% | [6] 101% | [7] 114% | [8] 97.7% | [9] 97.1% | [10] 106%

CC1(C(=O)O)NC(C(=O)O)Cc2c1[nH]c1ccccc21 (stereo not given)
inactive: [1] 110% | [2] 96.9% | [3] 90.5% | [4] 104% | [5] 110% | [6] 113% | [7] 90.2% | [8] 105% | [9] 87.6% | [10] 96.7%

O=C(Nc1cc(-c2ccccc2)[nH]n1)c1ccc(Cl)cc1
inactive: [1] 77.6% | [2] 61.1% | [3] 92.6% | [4] 114% | [5] 32.4% | [6] 74.2% | [7] 71.2% | [8] 66.2% | [9] 77.9% | [10] 64.4%

O=C(CN1CCNCC1)N1CCOCC1
inactive: [1] 130% | [2] 97.5% | [3] 96.3% | [4] 110% | [5] 123% | [6] 110% | [7] 102% | [8] 99.5% | [9] 109% | [10] 103%

CC1(c2ccccc2)NC(=O)NC1=O (stereo not given)
inactive: [1] 125% | [2] 103% | [3] 113% | [4] 111% | [5] 110% | [6] 106% | [7] 119% | [8] 117% | [9] 84.5% | [10] 121%

N#Cc1ccc(NC(=O)Nc2cccc(C#N)c2)cc1
inactive: [1] 116% | [2] 46.1% | [3] 121% | [4] 92.1% | [5] 99.3% | [6] 112% | [7] 89.3% | [8] 93.9% | [9] 89.2% | [10] 98.1%

N#Cc1c(N)sc(=S)c2c1CCCC2
inactive: [1] 113% | [2] 113% | [3] 119% | [4] 111% | [5] 118% | [6] 104% | [7] 110% | [8] 110% | [9] 110% | [10] 116%

O=C(O)C(Cc1ccccc1)C(=O)O
inactive: [1] 113% | [2] 108% | [3] 115% | [4] 104% | [5] 104% | [6] 110% | [7] 98.1% | [8] 102% | [9] 108% | [10] 104%

S=C1CCCCCN1
inactive: [1] 110% | [2] 107% | [3] 107% | [4] 111% | [5] 123% | [6] 99.6% | [7] 102% | [8] 96.8% | [9] 97.8% | [10] 105%

CCOc1ccc(/C=N/N=C(N)N)cc1OCC
inactive: [1] 117% | [2] 98.7% | [3] 113% | [4] 108% | [5] 111% | [6] 96.2% | [7] 95.9% | [8] 99.8% | [9] 89.7% | [10] 99.3%
